# In PubChem BioAssay AID652020 (National Center for Advancing Translational Sciences (NCATS), 2013):
# The list shows a part of the results. Inconclusive results are not listed. Active and inactive are the calls of the source. Calls come from the whole dose curve; as a rule, active = well fitted curve in the direction sought with a large enough effect; inconclusive = small, poorly fitted or top-dose-only effect, or another doubt; inactive = no such curve, though single readings can be large or run the other way.
# Target: Glutathione reductase, mitochondrial (Homo sapiens) (UniProt P00390)
# Sequence (P00390 whole entry, looked up): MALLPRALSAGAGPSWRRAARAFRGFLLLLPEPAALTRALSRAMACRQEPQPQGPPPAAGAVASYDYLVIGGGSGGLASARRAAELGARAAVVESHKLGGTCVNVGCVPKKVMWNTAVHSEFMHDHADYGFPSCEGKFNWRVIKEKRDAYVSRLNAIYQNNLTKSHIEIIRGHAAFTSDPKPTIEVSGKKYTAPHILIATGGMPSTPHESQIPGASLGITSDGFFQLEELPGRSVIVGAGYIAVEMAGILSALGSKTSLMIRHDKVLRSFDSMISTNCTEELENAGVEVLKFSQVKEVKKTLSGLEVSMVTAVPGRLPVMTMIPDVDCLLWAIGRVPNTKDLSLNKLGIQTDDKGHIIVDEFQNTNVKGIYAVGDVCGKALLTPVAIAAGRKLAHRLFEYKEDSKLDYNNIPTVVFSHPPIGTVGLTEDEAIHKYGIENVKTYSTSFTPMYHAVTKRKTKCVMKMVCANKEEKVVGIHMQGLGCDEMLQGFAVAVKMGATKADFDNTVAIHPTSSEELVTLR
# Assay: qHTS Assay for Inhibitors of Mammalian Selenoprotein Thioredoxin Reductase 1 (TrxR1): Counterassay in Glutathione Reductase (GR)
# Details: purified GR, DTNB reduction absorbance 405 nm kinetic; series mostly up to 57.1 µM
# Source text: The selenoprotein thioredoxin reductase (TrxR; EC 1.8.1.9) is a FAD containing homodimeric pyridine nucleotide-disulfide oxidoreductase with many cellular roles. Together with NADPH and its prime substrate thioredoxin (Trx), the enzyme forms the core of the Trx system. The mammalian Trx system exerts a wide spectrum of functions including redox regulation, antioxidant defense, regulation of transcription factors as well as support of cell growth and replication. Many of these functions involve the reduction of Trx, which may subsequently reduce a number of different substrates including ribonucleotide reductase, peroxiredoxins or NFkB. Mammalian TrxR itself also has a broad substrate specificity, reducing both protein and non-protein substrates, including low molecular weight compounds such as dehydroascorbate, lipoic acid, ubiquinone, and juglone. In addition, several drugs in clinical use for anticancer treatment are indeed known to target TrxR1. This assay is counterassay using a yeast glutathione reductase (GR) assay. The desired outcome is inactivity in this assay. NIH Molecular Libraries Probe Production Network [MLPCN] NIH Chemical Genomics Center [NCGC] MLPCN Grant: MH090846 Assay Provider: Elias Arner, Karolinska Institute
# Three microliters of reagents (100 microM NADPH and 60 nM hGR or 100 microM NADPH as no-enzyme control) was dispensed into 1,536-well black clear-bottomed plates (Buffer: 0.1 M potassium phosphate, pH 7.4/10 mM EDTA, 0.01 % Tween-20). Compounds (23nl) was transferred via Kalypsys pin tool equipped with 1536-pin array. The plates were incubated for 15 min at room temperature, and 1microl aliquot of 500 microM NADPH was added, immediately followed by a 1 microl aliquot of 15 mM DTNB (3 mM final concentration) to start the reaction. The plate was transferred to a ViewLux high-throughput CCD imager (Perkin-Elmer, Wellesley, MA) where kinetic measurements (one read per 5 min for 6 reads, total time 25 min) of the TNB absorbance was acquired using a 405 excitation filter.
row,SMILES,outcome
1,O=C(/C=C/c1ccco1)Nc1cccc(-c2nc3ccccc3[nH]2)c1,inactive
2,Cc1ccccc1-c1nc(CS(=O)(=O)CC(=O)N2CCc3ccccc3C2)c(C)o1,inactive
3,CC1CCN(C(=O)c2ccc(S(=O)(=O)Cc3cc(F)ccc3F)c([N+](=O)[O-])c2)CC1,inactive
